The values below come from PubChem BioAssay (NCI).

The structures appear in SMILES notation. About 83,000 compounds went through this panel and 20% of them were active in at least one assay; those are over-represented in the sample as a whole.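 Testing used 96-well plates and a 48-hour single-concentration exposure. Example: -40 means 40% of the starting cells died.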 Unmarked numbers belong to inactive results. Active and inactive are the calls of the source. Rule for the calls: active = growth percent below 10; inactive = the rest.

Common to all, as to experiment: NCI-60 one-dose screen, 48 h (100 = growth as untreated, 0 = no growth, -100 = all killed)
Details in all cases: 10 µM unless noted

The test system of test [1] is T-47D breast.
Test [2] has as its system BT-549 breast.
Test [3] has as its system MDA-MB-435 melanoma.
The subject of test [4] is SW-620 colon.
For test [5], the system named is MCF7 breast.
Test [6] concerns HCT-116 colon.
The test system of test [7] is HCC-2998 colon.
Test [8] deals with KM12 colon.

Take `CCN(CC)c1ccc(/C=N/NC(=O)c2ccc(NS(C)(=O)=O)cc2)c(O)c1`: the growth was 26.3% in test [1]; 11.6% in test [2]; 28.8% in test [3]; 36.9% in test [4]; 6.08% (active) in test [5]; 21.7% in test [6]. For the same compound, the growth in test [7] was 38.5%; in test [8] it was 15.2%.

`Cn1cc(-c2nc(N)nnc2-c2c[nH]c3ccc(Br)cc23)c2cc(F)ccc21`: the growth in test [1] is 74.8%; in test [2], 96.9%; in test [3], 50.5%; in test [4], 95.1%; in test [5], 47.4%; in test [6], 100%. Besides, the growth is 122% in test [7] and 74.7% in test [8].

On to `O=C(Nc1ccc(Cl)c(C(F)(F)F)c1)Nc1ccc2c(ccn2C(=O)c2cccc(F)c2)c1`, for which the growth in test [1] is 0.647% (active); in test [2] it was 53.3%; in test [3], 34.6%; in test [4], 40.9%; in test [5] it was 12.9%; in test [6], 20%. Moreover, the figures for the growth in test [7] and in test [8] were 44.1% and 11%, respectively.

Turning to `O=C(CSc1nc2ccccc2c(=O)n1-c1ccc(Cl)cc1)N/N=C/c1ccc(Oc2ccc(Cl)cc2)cc1`, the growth in test [1] is 30.1%; in test [2], -17.7% (active); in test [3], 25.1%; in test [4], 2.62% (active); in test [5], 15.5%; in test [6], -67.8% (active). In addition, the growth is 20.3% in test [7] and 17.4% in test [8].

For `CN1c2ccccc2Sc2cc(/C=N/Nc3ccnc4cc(Cl)ccc34)ccc21`, the growth in test [1] was 87.4%; in test [2] it was 99%; in test [3], 62.9%; in test [4], 84.8%; in test [5], 49.4%; in test [6], 57.3%. For the same compound, the growth in test [7] is 110%; in test [8], 86.8%.

With `CN1CCN(c2ccc(Nc3nc(NCCNS(=O)(=O)c4ccccc4)c4sccc4n3)cc2)CC1`, the growth in test [1] is 86.3%; in test [2] it was 108%; in test [3], 105%; in test [4], 101%; in test [5], 92.1%; in test [6] it was 96%. For the same compound, the growth in test [7] was 106%; in test [8], 103%.

On to `C[C@@H]1OCC2(CCN(c3cnc(C(=O)Nc4cc(F)cc5cccnc45)cn3)CC2)[C@@H]1N`, for which the growth in test [1] was 37.1%; in test [2] it was 90.1%; in test [3], 82.9%; in test [4] it was 12.5%; in test [5], 2.1% (active); in test [6], 15.7%. Besides, the growth in test [7] was 84.3%; in test [8], 83.7%.

Turning to `Cc1ccccc1N1CCN(C2=C(Cl)C(=O)c3ncccc3C2=O)CC1`, the growth in test [1] is -52.5% (active); in test [2], 99.1%; in test [3], -62.9% (active); in test [4] it was -27.8% (active); in test [5], -29.3% (active); in test [6], -95.2% (active). Besides, the growth in test [7] is 105%; in test [8] it was 87.2%.

In the case of `CC(C)(C)OC(=O)NCc1ccc(CNc2c([N+](=O)[O-])cnc3ccccc23)cc1`, the growth in test [1] was 28.1%; in test [2], 54.8%; in test [3] it was 56.4%; in test [4], 89.6%; in test [5], 40.6%; in test [6], 37.7%. Further, the growth in test [7] was 84.7%; in test [8], 74.9%.

`CC(Nc1c(C#N)cnc2ccc(-c3cncc(-c4n[nH]c(=O)o4)c3)cc12)c1ccccc1` (configuration not stated): the growth was 13.1% in test [1]; -20.1% (active) in test [2]; 24% in test [3]; 18.7% in test [4]; 8.39% (active) in test [5]; 0.0701% (active) in test [6]. The growth in test [7] was 25.8%; in test [8], 17.1%.

On to `C#CCN(C)CCCOc1ccc(NCc2ccc(C(=O)NO)cc2)cc1Cl`, for which the growth is 0.446% (active) in test [1]; 75.4% in test [2]; 9.64% (active) in test [3]; 12.2% in test [4]; 18% in test [5]; 10.7% in test [6]. In addition, the growth in test [7] is 32.7%; in test [8], 24.2%.

On to `COC(=O)CCCNCCCn1ccc2cc(NCc3cccc(-c4ccccc4)c3C)ccc21`, for which the growth in test [1] is 58%; in test [2], 90.2%; in test [3], 70.9%; in test [4], 66.5%; in test [5], 56.9%; in test [6], 53%. Further, the growth in test [7] was 90.2%; in test [8], 85.9%.

Consider `C#C[C@]1(O)CC[C@H]2[C@@H]3CC=C4c5sc(Nc6ccc(C)cn6)nc5CC[C@]4(C)[C@H]3CC[C@@]21C`, for which the growth in test [1] was 18.9%; in test [2], -12.7% (active); in test [3], -51.8% (active); in test [4], -53.1% (active); in test [5], -68.9% (active); in test [6], 5.1% (active). The growth in test [7] is 19.2%; in test [8] it was -35.5% (active).

Consider `COc1ccc2[nH]cc(-c3nc(N)nnc3-c3cn(C)c4ccc(Br)cc34)c2c1`, for which the growth in test [1] is 29.3%; in test [2], 39.6%; in test [3], -8.23% (active); in test [4] it was 20.9%; in test [5] it was 12.2%; in test [6], 18.1%. Further, the growth was 58.9% in test [7] and 23.7% in test [8].
